In PubChem BioAssay (EPA / NIEHS) one finds outcome and AC50 data, which are given here for 23 molecules.

“And” between values parts separate entries of the source, which are not always exact repeats. Equal entries are not always repeated. Inconclusive results are not listed. The source made the active and inactive calls. How the source made its calls: active means hit-call score of the fitted dose curve at least 0.9, where 1 is the maximum; inconclusive means response in the unintended direction; inactive means score below 0.9.

This assay in a line: TOX21_p53_BLA_p4_viability: Viability Assessment in the Tox21 HCT-116 p53 Agonism Beta-lactamase Assay, Phase 4 (AID 2283597).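 Further: hits lower the luminescence signal meaning cytotoxicity.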 An outline of the steps:
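4000 HCT116 cells per well; 5 h attachment; compounds from DMSO, 217-fold dilution; 16 h at 37C. Then CCF4-AM, 2 h RT, followed by CellTiter-Glo, 30 min RT, luminescence. Decrease = cytotoxicity.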
For `CCCCCCCCCc1ccc(O)cc1`, the molecule was classed as inactive.

For the molecule `NS(=O)(=O)C(F)(F)C(F)(F)C(F)(F)C(F)(F)C(F)(F)C(F)(F)C(F)(F)C(F)(F)F`, the outcome was inactive.

For the molecule `CC(C)(O)C(=O)Nc1ccc([N+](=O)[O-])c(C(F)(F)F)c1`, the molecule was classed as inactive.

As for `O=S(=O)(O)C(F)(F)C(F)(F)C(F)(F)C(F)(F)F`, the molecule was classed as inactive.

In the case of `ClC1=C(Cl)[C@]2(Cl)[C@@H]3[C@H]4C[C@H]([C@@H]5O[C@H]45)[C@@H]3[C@@]1(Cl)C2(Cl)Cl`, the molecule was called inactive.

As for `N#Cc1ccc(N(CC(N)=O)CC(F)(F)F)cc1C(F)(F)F`, the molecule was called inactive.

As to `Cc1ccc(O)c(C)c1`, the call was inactive.

For the molecule `CCCN(CCC)N=O`, the outcome was inactive.

For the molecule `COS(=O)(=O)OC`, the call was inactive.

Consider `OCC(O)CO`, for which the call was inactive.

Turning to `O=C(O)C(F)(F)C(F)(F)C(F)(F)C(F)(F)C(F)(F)C(F)(F)C(F)(F)C(F)(F)C(F)(F)F`, the outcome was inactive.

On to `CO/C=C(/C(=O)OC)c1ccccc1COc1cccc(C(F)(F)F)n1`, for which the result was inactive.

In the case of `O=NN(c1ccccc1)c1ccccc1`, the molecule was called inactive.

As to `CC#Cc1cc(C)nc(Nc2ccccc2)n1`, the molecule was classed as inactive.

Consider `C[C@]12CCC(=O)C=C1CC[C@@H]1[C@@H]2CC[C@@]2(C)[C@H]1CC[C@]2(C)O`, for which the call was inactive.

Regarding `ClC1=C(Cl)[C@]2(Cl)[C@@H]3[C@@H]4C[C@@H]([C@H]5O[C@@H]45)[C@@H]3[C@@]1(Cl)C2(Cl)Cl`, the molecule was classed as inactive.

Consider `CC(c1ccc(O)cc1)(c1ccc(O)cc1)c1ccc(O)cc1`, for which the outcome was inactive.

Consider `O=C(N[C@H]1CN2CCC1CC2)c1cc2ccoc2cn1`, for which the molecule was classed as inactive.

On to `O=S(=O)(O)C(F)(F)C(F)(F)C(F)(F)C(F)(F)C(F)(F)C(F)(F)F`, for which the molecule was called inactive.

With `COc1ccc(O)c(C(C)(C)C)c1`, the call was inactive.

For `Cc1ccccc1[N+](=O)[O-]`, the result was inactive.

In general, AC50 refers to the concentration giving half of the maximal activity seen. In the case of `CCOC(=O)C(O)(c1ccc(Cl)cc1)c1ccc(Cl)cc1`, the AC50 is 59.7 µM (active) and 25.1 µM (active).

Regarding `Oc1ccc(Cl)cc1Cl`, the molecule was classed as inactive.
